Source: PubChem
LmPK inhibitor = qHTS Assay for Inhibitors of Leishmania Mexicana Pyruvate Kinase (LmPK); hit rate 0.37% among 290,000; purified LmPK, Kinase-Glo ATP luminescence, 1 h; AID 1721, 2009; Potency, µM (top dose mostly 57.5 µM), usual class: inhibitors; Q27686
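Screened at intermediate enzyme activity to detect both inhibitors and activators: LmPK at 0.1 nM, with a 0.5 nM enzyme column as activation reference. PEP 0.5 mM, ADP 0.1 mM; ATP detected by luminescence after 1 h.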
TbPYK inhibitor = qHTS of Trypanosoma Brucei Inhibitors | TbPYK enzyme, Kinase-Glo Plus ATP luminescence, 45 min | Potency, µM (titrated, usually from 76.8 µM), hits mostly inhibitors | hit rate 0.12% among 410,000 | AID 624173, 2012; note: nearly all actives have a fitted effect of over 50% in size
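Readout: single end-point luminescence (Kinase-Glo Plus, 10 min). Reaction conditions were TbPYK/substrate plus 130 uM ADP, 45 min at RT, pH 7.2 TEA buffer. No-enzyme wells served as controls, and data were normalized before concentration-response fitting.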
Cycloheximide cs = Cycloheximide Counterscreen for Small Molecule Inhibitors of Shiga Toxin; cell reporter, cycloheximide protein synthesis inhibition counterscreen; max response, %; hit rate 12% among 300,000; in the data active = max response mostly above about 13%, no sharp cut-off; inactive = mostly below about 14%; note: read at 38.3 µM for the half of the compounds with a filed dose
Shiga inhibitor = A qHTS for Small Molecule Inhibitors of Shiga Toxin; Vero cells, Shiga toxin protein synthesis inhibition reporter; inhibition, % at 38.7 µM; hit rate 9.2% among 290,000; AID 2315, 2010; in the data active = inhibition mostly above about 28%, no sharp cut-off; inactive = mostly below about 43%
Sm TGR inh = qHTS Assay for the Inhibitors of Schistosoma Mansoni Peroxiredoxins. Schistosoma mansoni thioredoxin glutathione reductase (TGR), Q962Y6. purified TGR, DTNB reduction, TNB absorbance 405 nm. Potency, µM (series often up to 114 µM), most hits filed as inhibitors. hit rate 3% among 360,000; note: nearly all actives have a fitted effect of over 60% in size
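TGR 20 nM + NADPH 100 uM (dispensed conc.), cpd preinc 15 min RT; start with NADPH (500 uM addition) then DTNB (15 mM addition). Kinetic TNB absorbance, 405 nm filter. Four-parameter Hill fit across titration.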
FBPA Giardia inh = qHTS Assay for Inhibitors of Fructose-1,6-bisphosphate Aldolase from Giardia Lamblia; purified Giardia FBPA; Potency, µM (doses to about 59.6 µM), usual class: inhibitors; hit rate 0.71% among 290,000; AID 2451, 2010; note: nearly all actives have a fitted effect of over 55% in size
Target sequence (A8B2U2 whole entry, looked up): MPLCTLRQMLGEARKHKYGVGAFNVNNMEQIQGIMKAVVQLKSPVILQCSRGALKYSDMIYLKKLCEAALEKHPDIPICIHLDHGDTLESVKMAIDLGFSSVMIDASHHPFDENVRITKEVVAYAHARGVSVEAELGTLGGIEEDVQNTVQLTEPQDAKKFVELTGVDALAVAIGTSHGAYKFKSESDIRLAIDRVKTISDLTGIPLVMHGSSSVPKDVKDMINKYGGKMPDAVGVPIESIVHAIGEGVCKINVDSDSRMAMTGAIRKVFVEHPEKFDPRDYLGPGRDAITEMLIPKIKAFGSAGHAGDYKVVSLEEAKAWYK
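Giardia FBPA (40 nM reagent) was preincubated 10 min at RT with compound (up to 57.5 uM final), then substrate plus GAPDH/TPI/NAD/arsenate coupling system with diaphorase/resazurin was added; resorufin fluorescence (525/598 nm) was read after 20 min.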
Numbers stand for hits; [ ] = remark or other dose. Only a selection was taken, and hits are over-represented in it overall. Unless noted, calls come from the whole dose curve; as a rule, active = well fitted curve in the direction sought with a large enough effect; inconclusive = small, poorly fitted or top-dose-only effect, or another doubt; inactive = no such curve, though single readings can be large; an effect the other way counts as inactive or inconclusive.

Screening COc1ccc(CNC(=O)Cc2ccc(NC(=O)N3CCSc4ncccc43)cc2)cc1OC returned TbPYK inhibitor inactive[15.4 µM] and Sm TGR inh inactive.
Screening O=C(NC(=S)N1CCN(c2ccccn2)CC1)c1ccco1 returned LmPK inhibitor inactive, TbPYK inhibitor inactive, Cycloheximide cs 18.4, Shiga inhibitor inactive, Sm TGR inh inactive and FBPA Giardia inh inconclusive.
COc1cccc(/C=C/C(=O)OCC(=O)Nc2cccc(S(=O)(=O)N(C)C)c2)c1 was read as LmPK inhibitor inactive, TbPYK inhibitor inactive, Cycloheximide cs 15, Shiga inhibitor inactive, Sm TGR inh inactive and FBPA Giardia inh inactive.
For COc1ccc(-c2cn(-c3ccccc3)nc2CO)cc1 the results were LmPK inhibitor inactive, TbPYK inhibitor inactive, Cycloheximide cs 36.7, Shiga inhibitor 111.5, Sm TGR inh inactive and FBPA Giardia inh inactive.
Screening Cc1cc(C(=O)CSc2ccccc2)cc(C)c1O returned LmPK inhibitor inactive, TbPYK inhibitor inactive, Cycloheximide cs 61, Shiga inhibitor 71, Sm TGR inh inactive and FBPA Giardia inh inactive.
Screening S=C(NC1CCCCC1)N1CCc2[nH]c3ccccc3c2C1 returned LmPK inhibitor inactive, TbPYK inhibitor inactive, Cycloheximide cs inactive, Shiga inhibitor 44, Sm TGR inh inactive and FBPA Giardia inh inactive.
For CC(=O)Nc1ccccc1/C=C/c1ccc2c(C)ccc(O)c2n1 the results were LmPK inhibitor inactive, TbPYK inhibitor inactive, Cycloheximide cs 17, Shiga inhibitor inactive, Sm TGR inh inactive and FBPA Giardia inh inactive.
`CCc1cc2c(=O)n(-c3ccc(Br)cc3)cnc2s1` gave LmPK inhibitor inactive, TbPYK inhibitor inactive, Cycloheximide cs 16.3, Shiga inhibitor inactive, Sm TGR inh inactive and FBPA Giardia inh inactive.
For Cc1ccc(-n2nc3cc(C)c(NC(=O)c4ccc(-c5ccccc5)o4)cc3n2)cc1 the results were TbPYK inhibitor inactive and Sm TGR inh inactive.
CCOc1ccc2nc(NC(=O)C3CCCN(S(=O)(=O)c4c(C)noc4C)C3)sc2c1 (stereo not drawn) was read as LmPK inhibitor inactive, TbPYK inhibitor inactive, Cycloheximide cs 25, Shiga inhibitor 28, Sm TGR inh inactive and FBPA Giardia inh inactive.
`CCCc1cc(C(=O)Nc2cc(C)ccc2O)no1` gave LmPK inhibitor inactive, TbPYK inhibitor inactive, Cycloheximide cs 18, Shiga inhibitor 49, Sm TGR inh inactive and FBPA Giardia inh inactive.
`CCCCC(=O)Nc1c2c(nn1-c1ccc(C)cc1)CS(=O)(=O)C2` gave LmPK inhibitor inactive, TbPYK inhibitor inactive, Cycloheximide cs inactive, Shiga inhibitor inactive, Sm TGR inh inactive and FBPA Giardia inh inactive.
For Cc1cc(C)c2c(=O)n(-c3ccccc3)[nH]c2n1 the results were LmPK inhibitor inactive, TbPYK inhibitor inactive, Cycloheximide cs 50.7, Shiga inhibitor 88.4, Sm TGR inh inactive and FBPA Giardia inh inactive.
Cc1ccc(S(=O)(=O)O)cc1C was read as TbPYK inhibitor inactive.
`CC1=NN(c2ccccc2)C(=O)/C1=C\C=C\c1ccccc1` gave LmPK inhibitor inactive, TbPYK inhibitor inactive, Cycloheximide cs inactive, Shiga inhibitor inactive, Sm TGR inh inactive and FBPA Giardia inh inactive.
For COc1ccc(-c2ccc(C3C4C=CCCC4(C)C(=O)N3Cc3ccccc3)c(F)c2)cc1 (stereo not drawn) the results were Cycloheximide cs inactive, Shiga inhibitor inactive and FBPA Giardia inh inactive.
COc1ccc(C(c2sc3ncnn3c2O)N2CCN(c3ccccc3F)CC2)cc1OC (stereo not drawn) was read as LmPK inhibitor inactive, TbPYK inhibitor inactive, Cycloheximide cs 20.3, Shiga inhibitor inactive, Sm TGR inh inactive and FBPA Giardia inh inactive.
`COc1ccc(C(=O)N2CCC2(C)C(=O)NC(C)C)cc1` (stereo not drawn) gave TbPYK inhibitor inactive.
`COc1ccc2cc(/C(C)=N/NC(=O)C3CC3)ccc2c1` gave LmPK inhibitor inactive, TbPYK inhibitor inactive, Cycloheximide cs 26, Shiga inhibitor 48, Sm TGR inh inactive and FBPA Giardia inh inactive.
For O=C(CCCCl)Oc1ccc2cc(-c3ccc4ccccc4n3)c(=O)oc2c1 the results were LmPK inhibitor inactive, TbPYK inhibitor inactive, Cycloheximide cs 20.1, Shiga inhibitor inactive, Sm TGR inh inactive and FBPA Giardia inh inactive.
Screening COc1cccc(/C=C/C(=O)Nc2ccc3nc4n(c(=O)c3c2)CCCC4)c1OC returned LmPK inhibitor inactive, TbPYK inhibitor inactive, Cycloheximide cs inactive, Shiga inhibitor 41.8, Sm TGR inh inactive and FBPA Giardia inh inactive.
Screening O=C(O)c1cccc2c1C(=O)c1ccc(-c3ccc(F)cc3F)cc1S2(=O)=O returned TbPYK inhibitor inactive and Sm TGR inh inactive.
`O=C(Nc1ccc(-c2nc3ncccc3o2)cc1)c1ccc(Br)o1` gave LmPK inhibitor inactive, TbPYK inhibitor inactive, Cycloheximide cs inactive, Shiga inhibitor inactive, Sm TGR inh inconclusive and FBPA Giardia inh inactive.
COc1cccc(CCNC(=O)c2cc(COc3c(F)cccc3F)on2)c1 was read as LmPK inhibitor inactive, TbPYK inhibitor inactive, Cycloheximide cs 16, Shiga inhibitor inactive, Sm TGR inh inactive and FBPA Giardia inh inactive.
C=CCNC(=O)c1ccc(-c2nc(-c3ccc(Cl)c(Cl)c3)cs2)cc1 was read as LmPK inhibitor inactive, Cycloheximide cs inactive, Shiga inhibitor inactive, Sm TGR inh inactive and FBPA Giardia inh inactive.
O=[N+]([O-])c1cccc(Oc2ncccc2[N+](=O)[O-])c1 was read as TbPYK inhibitor inactive.
CC(=O)c1ccc(NC(=O)/C(=C\c2ccc(F)cc2)NC(=O)c2ccco2)cc1 was read as LmPK inhibitor inactive, TbPYK inhibitor inactive, Cycloheximide cs inactive, Shiga inhibitor inactive, Sm TGR inh inactive and FBPA Giardia inh inactive.
Screening COc1ccccc1NC(=O)CCCC(=O)OCC(=O)c1ccc(F)cc1 returned LmPK inhibitor inactive, TbPYK inhibitor inactive, Cycloheximide cs inactive, Shiga inhibitor inactive and Sm TGR inh inactive.
`CCCC1OC2CC3C4CCC5=CC(=O)C=CC5(C)C4C(O)CC3(C)C2(C(=O)O)O1` (stereo not drawn) gave LmPK inhibitor inactive, TbPYK inhibitor inactive, Cycloheximide cs inactive, Shiga inhibitor inactive, Sm TGR inh 89µM and FBPA Giardia inh inactive.
